Compound activity as filed in PubChem.
A selection: hits, their analogues and other compounds. The true share with any hit is near 7.5%.
Luc counter: Kinase-Glo luciferase inhibition (counter-screen). Potency, µM (series often up to 38.3 µM), inactives show at the top dose activity change, negative = inhibition, most hits filed as inhibitors. Kinase-Glo luciferase, ATP luminescence, 8 min. actives 0.28% (n = 200,000). Q27757. AID 1379; further: on the % scale 0 is the no-effect control and ±100 the full control effect; nearly all actives have a fitted effect of over 60% in size
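Inhibition of Kinase-Glo luciferase light generation was assessed at 10 uM ATP in pH 7.2 imidazole buffer, with luminescence measured after eight minutes at ambient temperature.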
Rab9 prom act: activates the Rab9 promoter | Huh7 Rab9 promoter-luciferase reporter, luminescence, 24 h | Potency, µM (top dose mostly 9.22 µM), without a hit: top-dose activation, negative = inhibition, hits mostly activators | actives 2.8% (n = 320,000); further: % of control where 0% means no effect; nearly all actives have a fitted effect of over 60% in size
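Stable Rab9-luc Huh7, 1500 cells/well, 2 h settle; cmpd in DMSO, 24 h, 37 °C/5% CO2; luciferase reagent 10 min RT; luminescence.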
ELG1 genotoxic: inducers of genotoxicity in HEK293T ELG1-luciferase cells; actives 1.3% (n = 330,000); HEK293T ELG1-luciferase reporter, luminescence, 16 h; Potency, µM (series often up to 46 µM), inactives show top-dose activity change, positive = activation, usual class: activators; further: % of control where 0% means no effect; nearly all actives have a fitted effect of over 60% in size
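Luminescence read-out: rising ELG1-luciferase signal, reflecting elevated ELG1 protein under genetic stress, flags genotoxic compounds. Cells were treated for 16 hr at 37 °C before ONE-Glo detection.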
SMN2 splice enh: enhancers of SMN2 splice variant expression. HEK293 SMN2-luciferase splicing reporter, luminescence, 30-36 h. Potency, µM (highest dose often 46.1 µM), without a hit: at the top dose activity change, positive = activation, usual class: activators. actives 2.8% (n = 210,000). AID 1458; further: % of control where 0% means no effect; nearly all actives have a fitted effect of over 55% in size
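HEK293 cells carry an SMN2 minigene-luciferase reporter in which exon 7 inclusion puts luciferase in frame. Cells were seeded at 2000 cells/well, attached for 10-12 hours, then exposed to compounds for 30-36 hours at 37C before ONE-Glo luminescence.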
FLuc modulator: counter-screen for miR-21 project: firefly luciferase inhibitors or activators; AID 588342; P08659; purified FLuc, Km substrates, luminescence inhibition; Potency, µM (series often up to 57.5 µM), for the others: at the highest dose activity change, negative = inhibition, hits mostly inhibitors; actives 6.9% (n = 360,000);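 further: plate controls were vehicle for no effect and reference inhibitor for full effect; nearly all actives have a fitted effect of over 55% in size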
Target sequence (P08659 whole entry, looked up): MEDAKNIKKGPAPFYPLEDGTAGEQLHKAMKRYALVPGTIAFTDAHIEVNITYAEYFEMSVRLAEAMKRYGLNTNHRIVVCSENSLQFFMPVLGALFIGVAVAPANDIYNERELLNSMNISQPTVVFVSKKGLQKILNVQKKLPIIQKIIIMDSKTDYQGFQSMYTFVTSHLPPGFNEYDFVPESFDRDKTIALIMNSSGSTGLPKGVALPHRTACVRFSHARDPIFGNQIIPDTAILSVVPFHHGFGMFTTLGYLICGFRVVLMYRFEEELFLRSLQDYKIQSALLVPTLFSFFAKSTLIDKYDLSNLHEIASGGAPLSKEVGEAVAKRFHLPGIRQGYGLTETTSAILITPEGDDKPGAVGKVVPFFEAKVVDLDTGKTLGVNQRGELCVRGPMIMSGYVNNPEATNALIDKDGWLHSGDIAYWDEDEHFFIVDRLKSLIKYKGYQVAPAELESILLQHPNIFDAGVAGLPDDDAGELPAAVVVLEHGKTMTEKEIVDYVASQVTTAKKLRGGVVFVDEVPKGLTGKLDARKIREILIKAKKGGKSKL
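Biochemical qHTS of compounds, final roughly 60 µM downward over six points, against 10 nM purified firefly luciferase using Km concentrations of substrates (10 uM D-luciferin, 10 uM ATP) in Tris acetate pH 7.5 buffer; luminescence output.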
NPC1 promoter act: activates the NPC1 promoter; Huh7 NPC1 promoter luciferase reporter, 24 h; Potency, µM (doses to about 9.22 µM), for inactives: top-dose activation, hits mostly activators; actives 2.4% (n = 320,000); AID 485313; further: % of control where 0% means no effect; nearly all actives have a fitted effect of over 60% in size
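In 1536-well qHTS, Huh7 cells harboring an NPC1 promoter–luciferase construct received compound for 24 h; activation was quantified by luminescence following luciferase reagent addition.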
* marks the source's active call; other numbers are inactive results; ? = inconclusive; · = no result shown; [ ] = another dose, or the depositor's remark. The call rests on the fitted dose curve; in most records, active means well fitted curve in the direction sought with a large enough effect; inconclusive means small, poorly fitted or top-dose-only effect, or another doubt; inactive means no such curve, though single readings can be large; an effect the other way counts as inactive or inconclusive. Potency means the concentration at half of the fitted maximal effect.

SMILES | Luc counter | Rab9 prom act | ELG1 genotoxic | SMN2 splice enh | FLuc modulator | NPC1 promoter act
COc1ccc(CNC(=O)c2ccc3c(c2)N(Cc2cccc(Cl)c2)C(=O)c2ccccc2S3)c(OC)c1 | · | · | · | · | -2% | ·
NC(N)=NS(=O)(=O)c1ccc(N/C=C\C(=O)c2ccncc2)cc1 | -1% | -17% | 1% | · | 0% | 0%
CCC1=[N+](CC(=O)c2ccc(C)cc2)CCn2cccc21 | 1% | 4µM* | ? | ? | 5% | 27%
O=C(c1cccs1)N1CCCc2cc(NS(=O)(=O)c3cc(F)ccc3F)ccc21 | · | · | · | · | -19% | ·
S=C(c1ccc(-c2cccc(Cl)c2)o1)N1CCOCC1 | -1% | 3.5µM* | 3.5µM* | 25µM* | 5.4µM* | 3.2µM*
COc1ccc2cc(C(=O)N(C)CC(=O)Nc3ccccc3Br)ccc2c1 | · | 26% | 1% | · | 21µM* | 11%
O=C(Nc1ccc(Cl)cc1)Nc1ccc2c(c1)N1CCN=C1S2 | -7% | 11% | -6% | -25% | 8.5µM* | 10%
Cc1cc(NC(=O)c2cccc3ccccc23)cc(C)c1OCC(=O)N1CCOCC1 | 6% | -5% | -9% | -13% | ? | -1%
O=C(Nc1ccc(Br)cc1)c1cnn2c1NC(=C1CC1)C=C2C(F)F | · | · | · | · | 1% | ·
Fc1ccc2nc(N3CCOCC3)sc2c1 | -18% | ? | ? | ? | ? | ?
C=CCNC(=O)c1onc(CSc2ccc(Cl)cc2)c1C(=O)O | 2% | 2% | -2% | ? | 17µM* | -2%
C=CCn1c2ccccc2c(=O)c2cc(C#Cc3ccccn3)ccc21 | · | -4% | 3% | · | 7.6µM* | 4µM*
COc1ccc(OC(=O)N2CCOCC2)cc1 | · | 12% | 6% | · | 1% | 4%
Cc1cc(C)nc(NC(=O)COc2ccc(Cl)cc2)c1 | 0%[7.66 µM] | · | · | -5%[9.22 µM] | · | ·
COc1ccc(C(=O)NNC(=O)C(=O)Nc2cccc3ccccc23)cc1 | · | 10% | 4% | · | -8% | -1%
Cc1ccc(C(=O)OCc2nc3ccccc3s2)o1 | · | ? | ? | · | 15µM* | 1%
Fc1ccc2nc(Nc3nc4cc5c(cc4s3)OCO5)sc2c1 | -3% | 2µM* | 13µM* | 11µM* | 6µM* | 2.5µM*
COc1cc2oc(-c3ccc(O)cc3)cc(=O)c2c(OC)c1O | · | 1% | 16µM* | · | 24µM* | -2%
O=C(NC(=S)NCC1CCCO1)c1ccc(Cl)cc1Cl (stereo not drawn) | -2% | 1% | 7% | 17% | -4% | 3%
O=C(NC(=O)c1ccccc1)Nc1ccccc1 | · | 0.63µM* | ? | · | ? | 0.45µM*
O=C(Nc1ccc(NC(=O)c2ccccc2F)cc1)c1cccs1 | · | 3.5µM* | ? | · | -15% | ?
O=C(NCCc1ccc(F)cc1)c1ccncc1 | · | 22% | 11% | · | -3% | 3%
O=C(CSc1n[nH]c(=O)n1C1CC1)NCc1ccccc1 | · | 0% | 0% | · | -3% | 0%
CCc1ccc(NC(=O)c2cc(-c3ccc(OC)cc3)on2)cc1 | 3% | 28% | 0% | -7% | 0% | 1%
CC(C)(C)Nc1ncnc2c1cnn2-c1ccccc1 | -1% | 0.4µM* | 1µM* | 2µM* | 1.5µM* | 0.35µM*
SMILES | Luc counter | Rab9 prom act | ELG1 genotoxic | SMN2 splice enh | FLuc modulator | NPC1 promoter act
CCCn1c(SCC(=O)NC2CC2)nnc1-c1cccs1 | · | 25% | 7% | · | 2% | 5%
O=C(CNC(=O)c1ccc(Cl)cc1Cl)NCC1CCCO1 (stereo not drawn) | · | 12% | 2% | · | 24µM* | 11%
CCCOc1cccc(-c2cc(-c3n[nH]c(=S)n3CC)c3ccccc3n2)c1 | -5% | -2% | -3% | -13% | 17µM* | -2%
CC1CCc2nc(NC(=O)Cc3cccs3)sc2C1 (stereo not drawn) | 0% | 2.2µM* | 9.2µM* | 14µM* | 9.5µM* | 3.2µM*
CC(=O)Nc1cccc(-c2csc(N)n2)c1 | 6% | 0% | 4% | -8% | -18% | 4%
Cc1cc(C(=O)Nc2sc3c(c2C#N)CCC(C)C3)cs1 (stereo not drawn) | 5% | 0.56µM* | 4.6µM* | 4µM* | ? | 1.3µM*
Cc1cccc(N2CCN(C(=O)c3oc(=O)c4ccccc4c3-c3ccccc3)CC2C)c1 (stereo not drawn) | · | · | · | -14% | 4% | ·
Cc1nnc(SCC(=O)c2ccc(Cl)cc2)n(N)c1=O | 0% | 1µM* | 16% | 5µM* | 2% | 0.79µM*
CCC(C)NC(=O)CSc1c2c(nc3cc(Cl)ccc13)CCCC2 (stereo not drawn) | · | · | · | 0% | 0% | ·
CCOC(=O)C1CCN(c2nc3ccccc3nc2C(C#N)C(=O)NCCc2ccccc2)CC1 (stereo not drawn) | -1% | -3% | 27% | -7% | 19µM* | ?
CCCCOc1ccc(C2C(=O)N(C3CCCCC3)CC(=O)N2C2CCCCC2)cc1 (stereo not drawn) | · | · | · | · | 2% | ·
COCCn1c(SCC(=O)Nc2ccccc2)nc2c(oc3ccccc32)c1=O | 2% | -4% | 23µM* | 8% | 0% | -7%
CC(C)(C)c1ccc(-c2noc(CCC(=O)NCc3ccco3)n2)cc1 | -1% | -15% | -8% | -49% | 2.7µM* | -20%
CCOC(=O)c1[nH]c(C)c(CCC(=O)NCc2ccc(C)cc2)c1C | · | · | · | · | -1% | ·
Cc1ccc(-c2cn3cccc(C)c3n2)cc1NS(=O)(=O)c1ccccc1 | · | · | · | 23% | 17µM* | ·
CSc1nc2ccc(NC(=O)c3ccccn3)cc2s1 | · | 0.4µM* | 0.092µM* | · | 0.43µM* | 0.45µM*
CSc1c(-c2ccccn2)c(N)nn1C(=O)C1CC1 | · | 0% | 0% | · | 19µM* | 0%
CC(=O)c1sc(NC(=O)C2COc3ccccc3O2)nc1C (stereo not drawn) | -4% | 0.35µM* | ? | 3.2µM* | 1.9µM* | 0.45µM*
